# Experimental data published in PubChem BioAssay (NCATS).
# Where “and” joins values, the source holds several entries; their conditions need not be identical. Identical values can stand only once. Inconclusive results are not listed. Entries that show only a call come without a potency. Calls of active or inactive are those of the source. Calls come from the whole dose curve.
# Columns and labels:
# [1] = Cytotoxicity counterscreen for inhibitors of SARS-CoV-2 cell entry (AID 1645845); note: nearly all actives have a fitted effect of over 50% in size
# In short: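 After a 15 min room-temperature ATPLite 1step step, luminescence reflected ATP remaining in HEK293-ACE2 cells exposed to compound for 1 h plus 48 h at 37 C, with percent activity set by cell and no-cell controls.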
# [2] = Primary qHTS to identify inhibitors of SARS-CoV-2 cell entry (AID 1645846); note: nearly all actives have a fitted effect of over 45% in size
# In short: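 Inhibition of spike-mediated entry was scored in human ACE2-transfected Expi293F cells. Particles were MLV-pseudotyped with Wuhan-Hu-1 S carrying a 19-aa C-terminal deletion; signal was luciferase after two days, scaled between spike PP and fusion-protein-free PP.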
# [3] = activity change, negative = inhibition: at 57.1 µM (top of the series) unless noted
smiles,measurement,setting,value
Clc1cccc(C(c2ccc3nc[nH]c3c2)n2ccnc2)c1 (stereo unspecified),Potency,[1],inactive
same,Potency,[2]; [3],inactive
Cc1ncc(CO)c(CO)c1O,Potency,[1],inactive
same,"activity change, negative = inhibition",[2]; [3],-1.83%
O=C(O)C[C@H](O)C[C@H](O)/C=C/c1c(C2CC2)nc2ccccc2c1-c1ccc(F)cc1,Potency,[1],inactive
same,"activity change, negative = inhibition",[2]; [3],-3.35%
O=C(O)c1cc(=O)[nH]c(=O)[nH]1,Potency,[1],inactive
same,Potency,[2]; [3],inactive
same,"activity change, negative = inhibition",[2]; [3],-5.5%
CCCc1nn(C)c2c(=O)[nH]c(-c3cc(S(=O)(=O)N4CCN(C)CC4)ccc3OCC)nc12,Potency,[1],inactive
same,Potency,[2]; [3],inactive
same,"activity change, negative = inhibition",[2]; [3],-6.94%
CO[C@@H]1[C@@H](OC(N)=O)[C@@H](O)[C@H](Oc2ccc3c(O)c(NC(=O)c4ccc(O)c(CC=C(C)C)c4)c(=O)oc3c2C)OC1(C)C,Potency,[1],inactive
same,Potency,[2]; [3],inactive
same,"activity change, negative = inhibition",[2]; [3],0.81%
CC1(C)O[C@@H]2C[C@H]3[C@@H]4C[C@H](F)C5=CC(=O)C=C[C@]5(C)[C@@]4(F)[C@@H](O)C[C@]3(C)[C@]2(C(=O)CO)O1,Potency,[1],inactive
same,Potency,[2]; [3],inactive
same,"activity change, negative = inhibition",[2]; [3],-12.3%
C[C@](O)(CS(=O)(=O)c1ccc(F)cc1)C(=O)Nc1ccc(C#N)c(C(F)(F)F)c1,Potency,[1],inactive
same,"activity change, negative = inhibition",[2]; [3],-4.4%
C[N+]1(C)CCCC(OC(=O)C(O)(c2ccccc2)c2ccccc2)C1 (stereo unspecified),Potency,[1],inactive
same,"activity change, negative = inhibition",[2]; [3],-26.9%
CC[C@H](C)C(=O)O[C@H]1C[C@H](O)C=C2C=C[C@H](C)[C@H](CC[C@@H](O)C[C@@H](O)CC(=O)O)[C@H]21,Potency,[1],inactive
same,Potency,[2]; [3],inactive
same,"activity change, negative = inhibition",[2]; [3],-12.2%
C[C@@H](CN1CC(=O)NC(=O)C1)N1CC(=O)NC(=O)C1,Potency,[1],inactive
same,Potency,[2]; [3],inactive
same,"activity change, negative = inhibition",[2]; [3],-20%
COC(=O)N/N=C/c1c[n+]([O-])c2ccccc2[n+]1[O-],Potency,[1],inactive
same,Potency,[2]; [3],inactive
NC(N)=Nc1nc(CSCC/C(N)=N/S(N)(=O)=O)cs1,Potency,[1],inactive
same,Potency,[2]; [3],inactive
CC(=O)NCCCS(=O)(=O)O,Potency,[1],inactive
same,"activity change, negative = inhibition","[2]; SARS-CoV-2 pseudovirus cell entry assay, luminescence, at 27.1 µM (top of the series)",1.79%
same,"activity change, negative = inhibition","[2]; SARS-CoV-2 pseudovirus cell entry assay, luminescence, at 57.1 µM (top of the series)",-6.89%
O=C(O)CSCC(=O)NC1CCSC1=O (stereo unspecified),Potency,[1],inactive
same,Potency,[2]; [3],inactive
same,"activity change, negative = inhibition",[2]; [3],-0.451%
O=C(CCBr)N1CCN(C(=O)CCBr)CC1,Potency,[1],inactive
same,Potency,[2]; [3],inactive
COC(=O)[C@@H]1[C@H]2C[C@H]3c4[nH]c5ccccc5c4CCN3C[C@@H]2CC[C@@H]1O,Potency,[1],inactive
same,Potency,[2]; [3],inactive
same,"activity change, negative = inhibition",[2]; [3],-32.5%
Nc1ncnc2c1ncn2[C@@H]1O[C@H](CO)[C@@H](O)[C@H]1O,Potency,[1],inactive
same,Potency,[2]; [3],inactive
same,"activity change, negative = inhibition",[2]; [3],-8.35%
O=C(NC(Cc1cc(=O)[nH]c2ccccc12)C(=O)O)c1ccc(Cl)cc1 (stereo unspecified),Potency,[1],inactive
same,Potency,[2]; [3],inactive
same,"activity change, negative = inhibition",[2]; [3],1.86%
C#CCN[C@@H]1CCc2ccccc21,Potency,[1],inactive
same,Potency,[2]; [3],inactive
same,"activity change, negative = inhibition",[2]; [3],-2.27%
O=C(O)c1cccnc1,Potency,[1],inactive
same,Potency,[2]; [3],inactive
same,"activity change, negative = inhibition",[2]; [3],-20.2% [at 114 µM]
Cc1cccn2c(=O)c(-c3nnn[nH]3)cnc12,Potency,[1],inactive
same,Potency,[2]; [3],inactive
CCc1cc(C(N)=S)ccn1,Potency,[1],inactive
same,Potency,[2]; [3],inactive
same,"activity change, negative = inhibition",[2]; [3],-20.7%
O=c1[nH]cnc2[nH]ncc12,Potency,[1],inactive
same,Potency,[2]; [3],inactive
same,"activity change, negative = inhibition",[2]; [3],-11.8% [at 114 µM]
CC(=O)Nc1ccc(C(=O)O)cc1,Potency,[1],inactive
same,Potency,[2]; [3],inactive
NC(N)=NC(=O)Cc1c(Cl)cccc1Cl,Potency,[1],inactive
same,Potency,[2]; [3],inactive
O=S(=O)(O)CCS,Potency,[1],inactive
same,Potency,[2]; [3],inactive
same,"activity change, negative = inhibition",[2]; [3],1.92%
c1ccc(-c2nc[nH]c2-c2ccccc2)cc1,Potency,[1],inactive
same,Potency,[2]; [3],inactive
CCC[C@@H]1C[C@@H](C(=O)N[C@@H]([C@H]2O[C@H](SC)[C@H](O)[C@@H](O)[C@H]2O)[C@@H](C)O)N(C)C1,Potency,[1],inactive
same,Potency,[2]; [3],inactive
O=C(O)Cc1cccc(-c2cc(CCCCCCc3ccc(O[C@H]4O[C@H](CO)[C@@H](O)[C@H](O)[C@@H]4O)c(-c4cccc(CC(=O)O)c4)c3)ccc2O[C@H]2O[C@H](CO)[C@@H](O)[C@H](O)[C@@H]2O)c1,"activity change, negative = cytotoxicity",[1],4.02% [at 0.702 µM] (inactive)
same,"activity change, negative = inhibition",[2]; [3],-14.7% [at 0.702 µM]
Clc1ccc2nsnc2c1NC1=NCCN1,Potency,[1],inactive
same,Potency,[2]; [3],inactive
same,"activity change, negative = inhibition",[2]; [3],-13.9%
O=C(NCC1CCCCN1)c1cc(OCC(F)(F)F)ccc1OCC(F)(F)F (stereo unspecified),Potency,[1],inactive
same,Potency,[2]; [3],inactive
same,"activity change, negative = inhibition",[2]; [3],-8.95%
Nc1ccc(S(N)(=O)=O)cc1,Potency,[1],inactive
same,Potency,[2]; [3],inactive
same,"activity change, negative = inhibition",[2]; [3],-17.3%
CN1CCN2c3ncccc3Cc3ccccc3C2C1 (stereo unspecified),Potency,[1],inactive
same,"activity change, negative = inhibition",[2]; [3],-27.6% and -19.2%
CC(=O)[C@H]1CC[C@H]2[C@@H]3C[C@H](C)C4=CC(=O)CC[C@]4(C)[C@H]3[C@@H](O)C[C@]12C,Potency,[1],inactive
same,Potency,[2]; [3],inactive
CO/N=C(/C(=O)N[C@@H]1C(=O)N2C(C(=O)[O-])=C(C[n+]3ccn4ncccc43)CS[C@H]12)c1nsc(N)n1,Potency,[1],inactive
same,Potency,[2]; [3],inactive
CN[C@@H]1[C@H](O)[C@H](NC)[C@H]2O[C@@]3(O)C(=O)C[C@@H](C)O[C@H]3O[C@@H]2[C@H]1O,Potency,[1],inactive
same,Potency,[2]; [3],inactive
Nc1ccn([C@@H]2CS[C@H](CO)O2)c(=O)n1,Potency,[1],inactive
same,Potency,[2]; [3],inactive
same,"activity change, negative = inhibition",[2]; [3],-19.3% [at 114 µM]
